PubChem BioAssay AID651871 (Sanford-Burnham Center for Chemical Genomics, 2012)
Values joined by “and” are separate entries in the source; they are usually repeats but may differ in a detail not shown here. Identical values can stand only once.

The compounds below were run on HL-1 (assay: protection of cardiomyocytes from stress damage, SAR follow-up, cell-based, panel, H9c2 and HL-1, ATP luminescence, set 2 (AID 651871;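 note: cells exposed to stressor for 2 h before ATP readout; reference of the scale not given here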)). Conditions: H9c2/HL-1 cardiomyocytes, 2-deoxyglucose stress, with 2-deoxyglucose, run 4, at 79 µM (top of the series).

Compound	activity (protection/inhibition)
CCOC(=O)c1cccc(NC(=O)CNC(=O)c2cc(-c3cc(OC)c(OC)c(OC)c3)nc3ccccc23)c1	54.1%
COc1ccc2c(c1OC)C(=O)N1c3ccccc3C(=O)N(Cc3cccc(Cl)c3Cl)C21 (stereo not drawn)	33.5% and -8.11%
COc1ccc2nc(-c3cc(OC)c(OC)c(OC)c3)cc(C(=O)NCC(=O)Nc3ccc(C(C)=O)cc3)c2c1	68.7%
